# PubChem BioAssay (NCATS)
# Records with an inconclusive call do not appear. A call without a number means that no potency is given here. Activity calls are given as the source filed them. Unless noted, calls follow the shape of the dose curve; as a rule, active = well fitted curve in the direction sought with a large enough effect; inconclusive = small, poorly fitted or top-dose-only effect, or another doubt; inactive = no such curve, though single readings can be large; an effect the other way counts as inactive or inconclusive.
# Legend:
# [1] = system: Zika virus NS2B-NS3 protease (linked construct); assay: Confirmatory screen NINDS AMC qHTS for Zika virus inhibitors (AID 1347152); also: nearly all actives have a fitted effect of over 70% in size; also: potency is read from the fitted curve at half-maximal effect;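 as to activity change, negative = inhibition: AMC fluorescence gain from cleaved Bz-Nle-KRR-AMC substrate over 15 min; top concentration of the series differs between compounds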
# In short: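 In this dose-response qHTS, AMC release from 10 microM Bz-Nle-KRR-AMC by 1 nM linked protease is measured over 15 minutes (about 20% conversion) at pH 8.0. Percent inhibition is fitted to a 4-parameter Hill curve.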
# [2] = Confirmatory screen NINDS Rhodamine qHTS for Zika virus inhibitors (AID 1347161); also: nearly all actives have a fitted effect of over 60% in size; also: potency is read from the fitted curve at half-maximal effect;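 as to activity change, negative = inhibition: purified Zika NS2B-NS3 protease with linked NS2B cofactor domain and Rhodamine110 peptide substrate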
# In short: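 Kinetic fluorescence (Ex 480 nm, Em 540 nm) over 15 min with 1.5 microM Rhodamine110 peptide and 25 nM linked protease.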
# [3] = system: Zika virus NS2B-NS3 protease (linked); assay: 384 well plate NINDS AMC confirmatory qHTS for Zika virus inhibitors (AID 1347163); also: potency is read from the fitted curve at half-maximal effect; nearly all actives have a fitted effect of over 50% in size
# In short: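 Enzyme (5, 30 or 60 nM final) first met test compounds for ~15 min. The AMC-tagged peptide Ac-VKTGKR-AMC followed at 30 microM. Fluorescence was then recorded at 25 min and scaled against no-enzyme and no-inhibitor wells.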
# [4] = system: Zika virus NS2B-NS3 protease (linked construct); assay: 384 well plate NINDS Rhodamine confirmatory qHTS for Zika virus inhibitors (AID 1347164); also: potency is read from the fitted curve at half-maximal effect; nearly all actives have a fitted effect of over 65% in size
# In short: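 Compounds are incubated about 15 minutes with linked protease (5, 30 or 60 nM final). Rhodamine 110-tagged Ac-LKRR substrate (10 microM final) is added and fluorescence measured after 25 minutes.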
# [5] = Tertiary RLuc qRT-PCR qHTS assay for Zika virus inhibitors (AID 1347169); also: top concentration of the series differs between compounds; nearly all actives have a fitted effect of over 55% in size
# In short: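 Orthogonal cell-based infection assay using recombinant ZIKV-RLuc (Cambodian) in Vero cells; compound added prior to virus at MOI 1-2. Incubation lasts 48-72 hrs at 37 degrees C before live-cell Renilla substrate is added and luminescence measured.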
# [6] = system: Zika virus NS2B-NS3 protease; assay: Primary screen GU AMC qHTS for Zika virus inhibitors (AID 1347154); also: nearly all actives have a fitted effect of over 70% in size; also: potency is read from the fitted curve at half-maximal effect
# In short: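 Fluorogenic AMC-substrate cleavage by noncovalent NS2B-NS3 protease complex (25 nM, pH 8.0 Tris buffer with Tween 20) followed for 15 minutes at room temperature (~20% conversion). Percent inhibition from ex340/em450 signal change, fitted by 4-parameter Hill equation.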
# [7] = biological target: Cytochrome P450 3A4 (Homo sapiens) (UniProt P08684); assay: qHTS Assay for Inhibitors and Substrates of Cytochrome P450 3A4 (AID 884); also: nearly all actives have a fitted effect of over 50% in size
# In short: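 Luminescent readout of luciferin produced by CYP3A4 (20 nM) dealkylation of Luciferin-PPXE, 25 uM (its KM). NADPH-driven reaction ran 60 min at RT after 10 min compound preincubation; data scaled to 57 uM ketoconazole as 100% inhibition.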
# [8] = Confirmation and Secondary Assay for Modulators of Hemoglobin Beta Chain Splicing at IVS2 654 locus (AID 910);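 also: HeLa cells stably carrying EGFP split by mutant beta-globin IVS2-654 intron; per-well total GFP intensity by laser scanning cytometry after 2-day treatment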
# In short: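 Readout: per-well total peak green fluorescence (488 nm ex, 500–520 nm em) from objects 5–250 µm, reflecting correct splicing of an EGFP-654 reporter. Compounds were applied for 2 days at 37 °C to overnight-plated HeLa EGFP-654 cells; controls were DMSO and 500 nM IVS2-654 PNA.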
# [9] = Confirmation and Secondary Assay for Modulators of Hemoglobin Beta Chain Splicing at IVS2 705 locus (AID 930);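 also: HeLa cells stably expressing the EGFP-705 splicing reporter; GFP fluorescence per well restored by corrected splicing of the IVS2-705 intron in EGFP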
# In short: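 First, HeLa EGFP-705 cells are seeded at 500/well in Optimem with 2% FCS and left overnight. Next, compound or DMSO is added for 2 days. Finally wells are laser-scanned and total peak GFP intensity scored.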
# [10] = qHTS Assay for Lipid Storage Modulators (AID 1519; calls by dose curve); conditions: Drosophila S3 cells, BODIPY lipid droplet/cell ratio, laser cytometry, cells loaded with oleic acid; for activity change, negative = inhibition: at 57.5 µM (top of the series)
# In short: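 Cells seeded at 5,000 per well were treated with compounds over a concentration series and loaded with oleic acid (400 uM, as added). Lipid droplet fluorescence (488 nm excitation, 500-530 nm channel) was read by laser-scanning cytometry and normalized to 20 uM Triacsin C.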
# [11] = biological target: Ubiquitin carboxyl-terminal hydrolase 1 (Homo sapiens) (UniProt O94782); assay: Inhibitors of USP1/UAF1: Pilot qHTS (AID 504865); also: potency is read from the fitted curve at half-maximal effect; nearly all actives have a fitted effect of over 35% in size
# In short: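 Kinetic fluorescence assay: 1nM USP1/UAF1, 15 min compound preincubation, then 150nM Ub-Rho; 480/540 nm.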
# [12] = system: Zika virus NS2B-NS3 protease (unlinked complex); assay: Confirmatory screen GU AMC qHTS for Zika virus inhibitors (AID 1347153); also: nearly all actives have a fitted effect of over 70% in size
# In short: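 Compounds were preincubated 15 min at room temperature with 25 nM noncovalent NS2B-NS3 protease at pH 8.0; AMC substrate added at 10 microM and 15-min fluorescence gain (340/450 nm) converted to percent inhibition, fitted 4-parameter.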
# [13] = Vero cells viability qHTS for Zika virus inhibitors (AID 1347167)
# In short: (§1)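 Luminescent ATP readout (CellTiter Glo) after 30 min at 37 degrees C gives viability; cells in DMEM + 4% FBS were treated 24 to 48 hours with compound, following overnight attachment.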
# [14] = HepG2 cells viability qHTS for Zika virus inhibitors (AID 1347168)
# In short: as §1
# [15] = Primary qHTS for small molecule stabilizers of the endoplasmic reticulum resident proteome: Secreted ER Calcium Modulated Protein (SERCaMP) assay (AID 1508630)
# In short: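 The SH-SY5Y reporter protocol was run at 3 concentrations up to 38.3 uM (primary) or 11 concentrations (follow-up): 16 h compound, 100 nM thapsigargin for 4 h, then extracellular luciferase luminescence.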
# [16] = biological target: Rap guanine nucleotide exchange factor 3 (Homo sapiens) (UniProt O95398); assay: Confirmatory qHTS for antagonist of cAMP-regulated guanine nucleotide exchange factor 3 (EPAC1) (AID 1645880); also: nearly all actives have a fitted effect of over 55% in size; also: potency is read from the fitted curve at half-maximal effect
# In short: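 Released BODIPY-GDP fluoresces less than Rap1-bound BODIPY-GDP; the signal is followed at 480/540 nm at 5-min intervals over 30 min, after 5 min at room temperature. Reactions contain 100 nM EPAC1, 250 nM RAP1B-BODIPY-GDP and 50 uM GDP; results are normalized to ATA and DMSO.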
# [17] = biological target: Rap guanine nucleotide exchange factor 3 (Homo sapiens) (UniProt O95398); assay: Confirmatory qHTS for agonist of cAMP-regulated guanine nucleotide exchange factor 3 (EPAC1) (AID 1645881);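 also: EPAC1 catalysed release of BODIPY-GDP from Rap1B seen as fluorescence loss; nearly all actives have a fitted effect of over 75% in size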
# [18] = biological target: Rap guanine nucleotide exchange factor 4 (Homo sapiens) (UniProt Q8WZA2); assay: Confirmatory qHTS for agonist of cAMP-regulated guanine nucleotide exchange factor 4 (EPAC2) (AID 1645884);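 also: nucleotide exchange releases bodipy-GDP from Rap1 and this lowers its fluorescence; nearly all actives have a fitted effect of over 65% in size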
# [19] = biological target: Rap guanine nucleotide exchange factor 4 (Homo sapiens) (UniProt Q8WZA2); assay: Confirmatory qHTS for antagonist of cAMP-regulated guanine nucleotide exchange factor 4 (EPAC2) (AID 1645885); also: nearly all actives have a fitted effect of over 25% in size
# [20] = biological target: Glucocorticoid receptor (Homo sapiens) (UniProt P04150); assay: GR-GFP Redistribution (AID 450;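 active = compounds whose dose series gives a full or clear partial fitted curve of increased nuclear translocation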; also: potency is read from the fitted curve at half-maximal effect); conditions: U2OS GR-GFP nuclear translocation, laser cytometry, 2 h
# [21] = biological target: Glucocorticoid receptor (Homo sapiens) (UniProt P04150); assay: GR-EFC Redistribution (AID 451; calls by dose curve; also: potency is read from the fitted curve at half-maximal effect); conditions: CHO-K1 GR-EFC translocation, beta-gal luminescence, 2 h
# In short: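 Translocation of GR-ED fusion to nuclear EA restores b-gal, read by luminescence after 1 h room-temperature detection. Engineered CHO-K1 biosensor cells, 1,000/well, exposed 2 h at 37 C to titrations up to 46 uM final.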
# [22] = biological target: Mitogen-activated protein kinase 10 (Mus musculus) (UniProt Q61831); assay: JNK3 AlphaScreen Assay (AID 530; active = well fitted curve in either direction with a large enough effect, not every such curve was filed as active;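 also: kinase came from lysate of stimulated human HepG2 cells; signal reports phosphorylation of biotinylated GST-cJun 1-79 at Ser73 with 10 µM ATP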)
# In short: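 Kinase buffer: 20 mM Tris-HCl pH 7.6, 10 mM MgCl2, 1 mM DTT, 0.1 mM Na3VO4, 0.01% Tween-20; ATP 10 uM. Substrate biotin-GST-cJun(1-79), enzyme from activated HepG2 lysates. Detection by Ser73 phospho-antibody AlphaScreen.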
# [23] = biological target: Cytochrome P450 3A4 (Homo sapiens) (UniProt P08684); assay: qHTS Assay for Activators of Cytochrome P450 3A4 (AID 885); also: nearly all actives have a fitted effect of over 65% in size
# In short: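 Luminescent readout of luciferin formed from 25 uM Luciferin-PPXE (KM level) by 20 nM CYP3A4 in 200 mM KPO4, with 60 min NADPH-driven reaction at room temperature after 10 min compound exposure. Ketoconazole (57 uM) defined 100% inhibition.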
# [24] = biological target: DNA dC->dU-editing enzyme APOBEC-3G (Homo sapiens) (UniProt Q9HC16); assay: qHTS for inhibitors of Vif-A3G interactions: Validation (AID 588379)
# In short: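 Yellow fluorescence (Ex 488, Em 500-530) of Vif-coexpressing HeLa A3G-eYFP cells, scanned by Acumen cytometer, reports blocked A3G degradation. Cells plated at 700/well overnight at 37 deg C before compound addition, then a further overnight compound incubation at 37 deg C.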
# [25] = ZIKV-mCherry secondary qHTS for Zika virus inhibitors (AID 1347158); also: top concentration of the series differs between compounds
# In short: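 Read-out is percent infection: mCherry-positive Vero cells (nuclear-proximal intensity >450 RFU, 3 SD above negative controls) counted by high-content imaging of Hoechst-stained, PFA-fixed wells after 48-72 h with ZIKV-mCherry at MOI 1 and compound.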
# [26] = measured here: cell count channel max response
# [27] = measured here: lipid channel max response
# Chain of Rap guanine nucleotide exchange factor 3 (Homo sapiens) (O95398 whole entry, looked up): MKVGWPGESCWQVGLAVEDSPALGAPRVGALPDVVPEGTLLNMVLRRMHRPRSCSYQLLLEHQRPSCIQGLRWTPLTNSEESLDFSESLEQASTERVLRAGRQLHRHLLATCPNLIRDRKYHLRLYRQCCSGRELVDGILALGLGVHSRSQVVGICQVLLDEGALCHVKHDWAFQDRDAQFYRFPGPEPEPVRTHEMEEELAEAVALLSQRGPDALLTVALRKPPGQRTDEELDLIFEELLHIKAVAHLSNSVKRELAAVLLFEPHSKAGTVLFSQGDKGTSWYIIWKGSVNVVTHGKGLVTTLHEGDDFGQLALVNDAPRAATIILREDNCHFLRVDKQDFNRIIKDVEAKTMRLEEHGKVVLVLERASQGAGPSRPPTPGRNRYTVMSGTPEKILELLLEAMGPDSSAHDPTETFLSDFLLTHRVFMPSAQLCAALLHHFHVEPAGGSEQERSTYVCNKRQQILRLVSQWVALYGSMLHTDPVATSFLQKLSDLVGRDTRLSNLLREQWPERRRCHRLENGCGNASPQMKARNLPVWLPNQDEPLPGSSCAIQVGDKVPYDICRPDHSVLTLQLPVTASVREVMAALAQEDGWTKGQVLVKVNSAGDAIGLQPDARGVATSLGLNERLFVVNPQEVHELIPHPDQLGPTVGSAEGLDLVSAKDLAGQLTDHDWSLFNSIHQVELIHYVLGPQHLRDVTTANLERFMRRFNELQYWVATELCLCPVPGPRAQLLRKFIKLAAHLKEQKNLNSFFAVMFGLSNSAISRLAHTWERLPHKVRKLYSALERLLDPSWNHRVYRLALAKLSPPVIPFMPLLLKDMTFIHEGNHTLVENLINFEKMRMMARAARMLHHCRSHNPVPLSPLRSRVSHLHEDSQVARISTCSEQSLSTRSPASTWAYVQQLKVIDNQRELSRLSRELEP
# Chain of Cytochrome P450 3A4 (Homo sapiens) (P08684 whole entry, looked up): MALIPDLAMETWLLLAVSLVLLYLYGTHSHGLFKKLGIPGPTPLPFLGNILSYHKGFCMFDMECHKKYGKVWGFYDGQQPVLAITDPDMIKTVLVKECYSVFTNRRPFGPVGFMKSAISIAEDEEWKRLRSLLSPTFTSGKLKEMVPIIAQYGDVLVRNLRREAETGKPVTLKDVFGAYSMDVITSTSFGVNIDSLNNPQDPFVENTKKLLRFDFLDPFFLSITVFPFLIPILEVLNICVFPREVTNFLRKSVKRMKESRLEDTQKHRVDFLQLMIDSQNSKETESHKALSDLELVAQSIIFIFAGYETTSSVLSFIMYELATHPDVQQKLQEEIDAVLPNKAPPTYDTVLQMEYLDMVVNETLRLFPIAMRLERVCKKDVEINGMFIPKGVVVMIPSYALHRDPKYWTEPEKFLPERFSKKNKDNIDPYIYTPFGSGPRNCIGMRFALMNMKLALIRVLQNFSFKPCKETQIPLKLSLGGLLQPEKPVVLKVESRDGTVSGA
# Chain of Rap guanine nucleotide exchange factor 4 (Homo sapiens) (Q8WZA2 whole entry, looked up): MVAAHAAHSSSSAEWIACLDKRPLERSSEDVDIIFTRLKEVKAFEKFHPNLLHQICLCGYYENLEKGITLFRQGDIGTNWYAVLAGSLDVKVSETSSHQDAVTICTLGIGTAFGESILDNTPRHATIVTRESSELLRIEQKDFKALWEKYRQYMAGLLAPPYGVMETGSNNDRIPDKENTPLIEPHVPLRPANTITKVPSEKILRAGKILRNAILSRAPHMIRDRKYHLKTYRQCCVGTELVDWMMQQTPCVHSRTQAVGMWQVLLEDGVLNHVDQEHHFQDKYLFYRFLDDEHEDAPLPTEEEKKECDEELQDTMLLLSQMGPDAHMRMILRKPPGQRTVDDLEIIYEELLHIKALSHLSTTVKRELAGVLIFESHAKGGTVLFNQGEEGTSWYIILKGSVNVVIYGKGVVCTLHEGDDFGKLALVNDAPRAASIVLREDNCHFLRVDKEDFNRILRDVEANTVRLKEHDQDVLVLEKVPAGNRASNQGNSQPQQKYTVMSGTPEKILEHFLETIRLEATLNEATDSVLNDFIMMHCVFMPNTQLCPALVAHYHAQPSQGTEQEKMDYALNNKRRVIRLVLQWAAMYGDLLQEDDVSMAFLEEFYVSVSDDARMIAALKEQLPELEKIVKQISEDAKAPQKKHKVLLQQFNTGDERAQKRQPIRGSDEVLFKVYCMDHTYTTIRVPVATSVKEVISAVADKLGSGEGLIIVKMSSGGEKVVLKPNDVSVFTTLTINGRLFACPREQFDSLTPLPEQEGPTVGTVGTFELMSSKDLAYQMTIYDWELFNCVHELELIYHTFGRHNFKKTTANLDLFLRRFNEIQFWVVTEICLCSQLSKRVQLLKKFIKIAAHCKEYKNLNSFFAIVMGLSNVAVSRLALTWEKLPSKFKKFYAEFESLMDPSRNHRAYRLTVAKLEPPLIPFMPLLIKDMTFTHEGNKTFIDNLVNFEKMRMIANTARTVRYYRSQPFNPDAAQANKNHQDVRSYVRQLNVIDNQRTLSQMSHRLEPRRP
# Chain of Glucocorticoid receptor (Homo sapiens) (P04150 whole entry, looked up, the tested form may be a part): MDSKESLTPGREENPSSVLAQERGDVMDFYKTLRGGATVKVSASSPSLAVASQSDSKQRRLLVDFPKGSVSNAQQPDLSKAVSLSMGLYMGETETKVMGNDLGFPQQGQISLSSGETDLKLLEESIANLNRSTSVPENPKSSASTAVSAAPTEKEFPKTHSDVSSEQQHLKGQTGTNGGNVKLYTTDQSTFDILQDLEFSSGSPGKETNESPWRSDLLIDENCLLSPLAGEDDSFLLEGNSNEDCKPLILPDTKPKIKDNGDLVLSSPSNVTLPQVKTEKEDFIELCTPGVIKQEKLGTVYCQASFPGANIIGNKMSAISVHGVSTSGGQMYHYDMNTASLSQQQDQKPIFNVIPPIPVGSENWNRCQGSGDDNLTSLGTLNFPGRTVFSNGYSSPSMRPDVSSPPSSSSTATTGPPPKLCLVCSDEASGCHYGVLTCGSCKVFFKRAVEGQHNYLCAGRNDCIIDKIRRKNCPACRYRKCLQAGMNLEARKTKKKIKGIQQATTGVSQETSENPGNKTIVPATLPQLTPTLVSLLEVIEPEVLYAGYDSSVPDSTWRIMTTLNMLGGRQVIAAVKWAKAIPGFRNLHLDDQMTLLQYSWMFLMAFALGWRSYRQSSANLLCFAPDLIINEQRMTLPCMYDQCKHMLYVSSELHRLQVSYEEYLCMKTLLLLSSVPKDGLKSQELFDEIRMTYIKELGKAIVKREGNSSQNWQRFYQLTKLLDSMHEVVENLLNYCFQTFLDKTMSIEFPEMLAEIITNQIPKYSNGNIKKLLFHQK
# Chain of Ubiquitin carboxyl-terminal hydrolase 1 (Homo sapiens) (O94782 whole entry, looked up): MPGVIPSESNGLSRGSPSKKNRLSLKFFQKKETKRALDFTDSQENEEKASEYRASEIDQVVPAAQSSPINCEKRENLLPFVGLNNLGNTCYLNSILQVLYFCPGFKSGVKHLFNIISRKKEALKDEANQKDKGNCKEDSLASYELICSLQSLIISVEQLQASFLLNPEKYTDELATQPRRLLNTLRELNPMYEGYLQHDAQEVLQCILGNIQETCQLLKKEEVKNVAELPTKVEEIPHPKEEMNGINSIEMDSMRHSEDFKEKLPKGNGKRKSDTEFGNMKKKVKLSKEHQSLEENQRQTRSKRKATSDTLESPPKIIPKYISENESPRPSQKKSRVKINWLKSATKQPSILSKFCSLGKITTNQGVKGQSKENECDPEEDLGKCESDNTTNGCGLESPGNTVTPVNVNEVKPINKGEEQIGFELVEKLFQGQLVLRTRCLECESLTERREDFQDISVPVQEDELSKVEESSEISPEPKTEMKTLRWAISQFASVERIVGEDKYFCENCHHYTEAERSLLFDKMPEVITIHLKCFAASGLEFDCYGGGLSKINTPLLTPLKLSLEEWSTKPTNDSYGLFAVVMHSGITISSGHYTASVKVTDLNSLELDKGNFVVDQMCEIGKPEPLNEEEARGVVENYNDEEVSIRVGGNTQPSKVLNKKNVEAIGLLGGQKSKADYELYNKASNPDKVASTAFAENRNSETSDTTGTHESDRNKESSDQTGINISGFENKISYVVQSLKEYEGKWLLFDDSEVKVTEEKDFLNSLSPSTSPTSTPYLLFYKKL
# Chain of DNA dC->dU-editing enzyme APOBEC-3G (Homo sapiens) (Q9HC16 whole entry, looked up): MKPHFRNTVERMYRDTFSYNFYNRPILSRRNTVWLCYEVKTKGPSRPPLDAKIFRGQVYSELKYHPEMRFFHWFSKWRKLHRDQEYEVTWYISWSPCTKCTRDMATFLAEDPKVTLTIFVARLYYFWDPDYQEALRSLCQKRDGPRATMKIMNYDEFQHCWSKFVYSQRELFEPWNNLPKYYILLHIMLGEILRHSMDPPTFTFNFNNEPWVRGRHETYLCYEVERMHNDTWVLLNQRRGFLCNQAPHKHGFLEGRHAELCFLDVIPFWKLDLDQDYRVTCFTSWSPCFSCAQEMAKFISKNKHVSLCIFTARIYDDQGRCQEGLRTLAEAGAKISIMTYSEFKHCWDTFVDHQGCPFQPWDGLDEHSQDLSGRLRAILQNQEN
compound,measurement,setting,value
Clc1cc(OCc2nnc3sc(Cc4ccccc4)nn23)c(Cl)cc1OCc1nnc2sc(Cc3ccccc3)nn12,Potency,[1],12.6 µM (active)
same,Potency,[2],3.55 µM (active)
same,Potency,[3],28.2 µM (active)
same,Potency,[4],7.94 µM (active)
same,Potency,[5],inactive
COC(=O)[C@H](CCCN=C(N)N)NC(=O)CCCc1c(-c2ccccc2)[nH]c2c(F)cc(F)cc12,Potency,[6],inactive
O=C(O)CCC/C=C\C[C@@H]1C(/C=C/[C@@H](O)COc2cccc(C(F)(F)F)c2)[C@@H](O)C[C@@H]1O (stereo partly specified),"activity change, negative = inhibition",[6],0.372% [at 6.83 µM] (inactive)
Cn1cnnc1Sc1c([N+](=O)[O-])ncn1C,Potency,[6],inactive
NC(=NCc1ccc(Cl)cc1Cl)NC(=O)c1nc(Cl)c(N)nc1N,Potency,[6],inactive
CC(C)=CCCC1(C)C=Cc2c(O)c3c(c(CC=C(C)C)c2O1)OC12C(=CCCC1C(C)(C)O[C@@]2(C/C=C(\C)C(=O)O)C(=O)O)C3=O (stereo partly specified),Potency,[7],inactive
same,outcome,[8],inactive
same,outcome,[9],inactive
same,"activity change, negative = inhibition",[10],7.82% (inactive)
same,max response,[10]; [26],0.914%
same,max response,[10]; [27],7.86%
same,Potency,[11],79.4 µM (active)
same,Potency,[12],19.2 µM (active)
same,Potency,[2],1.39 µM (active)
same,Potency,[3],158 µM (active)
same,Potency,[4],22.4 µM (active)
same,Potency,[13],inactive
same,Potency,[14],inactive
same,Potency,[15],inactive
same,Potency,[16],55.9 µM (active)
same,outcome,[17],inactive
same,outcome,[18],inactive
same,Potency,[19],inactive
CCCCC/C=C\C\C=C/C=C/C=C/[C@@H](SC[C@H](N)C(=O)NCC(=O)O)[C@@H](O)CCCC(=O)O,"activity change, negative = inhibition",[6],13.3% [at 0.59 µM] (inactive)
O=C(Nc1ccc(Oc2ccccc2)cc1)O[C@@H]1CO[C@H]2[C@@H]1OC[C@@H]2n1nnnc1-c1ccc(-c2ccccc2)cc1,Potency,[1],inactive
same,Potency,[12],inactive
same,Potency,[5],inactive
COc1ccc(-c2nc(C(=O)N3CCN(C)CC3)sc2-c2ccc(OC)cc2)cc1,Potency,[20],> 46 µM (inactive)
same,Potency,[21],> 46 µM (inactive)
same,Potency,[22],inactive
same,Potency,[23],inactive
same,Potency,[24],inactive
same,Potency,[1],24.1 µM (active)
same,Potency,[6],26.7 µM (active)
same,Potency,[2],inactive
same,Potency,[13],inactive
same,Potency,[14],inactive
same,Potency,[16],inactive
same,outcome,[17],inactive
same,Potency,[19],inactive
CC(=Nc1ccccc1N)c1c(C)cc(=O)n(O)c1O,Potency,[6],inactive
O=C(OC1Cc2c(O)cc(O)cc2OC1c1cc(O)c(O)c(O)c1-c1c(C2Oc3cc(O)cc(O)c3CC2O)cc(O)c(O)c1O)c1cc(O)c(O)c(O)c1 (stereo unspecified),Potency,[7],inactive
same,outcome,[8],inactive
same,outcome,[9],inactive
same,"activity change, negative = inhibition",[10],6.85% (inactive)
same,max response,[10]; [26],18.1%
same,max response,[10]; [27],26.1%
same,Potency,[11],44.7 µM (active)
same,Potency,[12],44.1 µM (active)
same,Potency,[25],inactive
same,Potency,[3],22.4 µM (active)
same,Potency,[4],17.8 µM (active)
same,Potency,[5],inactive
C[C@H](CCC(=O)NCC(=O)O)C1CC[C@H]2C3CC[C@@H]4C[C@H](O)CC[C@]4(C)C3C[C@H](O)[C@]12C (stereo partly specified),Potency,[6],inactive
O=C(O)c1ccc(-c2ccc(OC(F)(F)F)cc2)cc1,Potency,[1],inactive
same,Potency,[12],inactive
same,Potency,[5],inactive
CCn1c(=O)n(C2=C(CO)CN(CC3CCCCCCC3)CC2)c2ccccc21,Potency,[6],inactive
Clc1nc2n[nH]nc2nc1Cl,Potency,[1],22.4 µM (active)
same,Potency,[25],inactive
same,Potency,[5],inactive
CC(Sc1nc2ccccc2[nH]1)C(=O)NN=Cc1cc(Br)ccc1O (stereo unspecified),"activity change, negative = inhibition",[6],1.61% [at 6.83 µM] (inactive)
